Hits are enriched below; roughly 12% of the tested compounds scored in any of these assays.
FMDV inh = High Throughput Screening for Foot and Mouth Disease Virus Antivirals | FMDV antiviral cell-based qHTS | Potency, µM (titrated, usually from 57.9 µM), without a hit: at the highest dose activity change, negative = inhibition, actives largely listed as inhibitors | 410,000 tested, 1.2% active | AID 1159524, 2015; calls by dose curve; tested in HEK293T cells; further: read-out not given here; potency means the concentration at half of the fitted maximal effect; on the % scale 0 is the no-effect control and ±100 the full control effect; nearly all actives have a fitted effect of over 45% in size
CHX counter = Cycloheximide Counterscreen for Small Molecule Inhibitors of Shiga Toxin. cell reporter, cycloheximide protein synthesis inhibition counterscreen. max response, %. 300,000 tested, 12% active; in the data active means max response mostly above about 13%, no sharp cut-off; inactive means mostly below about 14%; further: read at 38.3 µM for the half of the compounds with a filed dose; 0% is about no effect
Shiga inhibitor = A qHTS for Small Molecule Inhibitors of Shiga Toxin | Vero cells, Shiga toxin protein synthesis inhibition reporter | inhibition, % at 38.7 µM | 290,000 tested, 9.2% active | AID 2315, 2010; in the data active means inhibition mostly above about 28%, no sharp cut-off; inactive means mostly below about 43%; further: 0% is about no effect
Sm TGR inh = qHTS Assay for the Inhibitors of Schistosoma Mansoni Peroxiredoxins; Schistosoma mansoni thioredoxin glutathione reductase (TGR), Q962Y6; Potency, µM (titrated, usually from 114 µM), for inactives: at the top dose activity change, negative = inhibition, hits mostly inhibitors; 360,000 tested, 3% active; AID 485364, 2010; purified TGR, DTNB reduction, TNB absorbance 405 nm; active means well fitted inhibition curve with a large enough effect; inconclusive means small, poorly fitted or top-dose-only effect; inactive means no such curve, though single readings can be large or run the other way; further: potency means the concentration at half of the fitted maximal effect; on the % scale 0 is the no-effect control and ±100 the full control effect; nearly all actives have a fitted effect of over 60% in size
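First, TGR (20 nM dispensed) and NADPH were mixed with compound. Second, a 15 min room-temperature incubation followed. Third, further NADPH and then DTNB were added to start the reaction. Finally, TNB absorbance was monitored kinetically.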
* hit, by the source's call; u = inconclusive; x = no result given; + = active, no number; ! = a repeat was not active.

SMILES | FMDV inh | CHX counter | Shiga inhibitor | Sm TGR inh
O=C(OCC(=O)N1CCN(c2ccccc2)CC1)c1cnc(Cl)c(Cl)c1 | x | -10.1 | -16.1 | -3.9%
COc1cc(C2C(=O)N(C3CCCCCC3)CC(=O)N2Cc2ccccc2)ccc1OC(C)C (stereo not given) | -7.4% | x | x | -2.6%
COc1cc(CN(C(=O)COc2ccc(Cl)cc2)c2ccccn2)cc(OC)c1OC | -8.9% | x | x | 1.4%
COCC(=O)N1c2nc(-c3ccco3)nn2C2(CCCCC2)[C@@H]2CCCC[C@@H]21 | 1.3% | x | x | -23.1%
CC(CNC(=O)c1csc2c1CCCCC2)c1ccccc1 (stereo not given) | 42.5% | x | x | -0.6%
CCc1cccc(CC)c1NC(=O)c1cc(S(=O)(=O)N2CCc3ccccc32)cn1C | 3.4% | x | x | -2.7%
Cc1cc2oc(C(=O)Nc3ccc(S(=O)(=O)N(C)c4ccccc4)cc3)cc(=O)c2cc1C | -15.9% | x | x | 6.2%
O=C1N=c2ccc(Br)cc2=C1c1sc(=S)n(NS(=O)(=O)c2ccccc2)c1O | -12.9% | -4.0 | 3.8 | 11.2µM*
COc1cccc(NC(=O)c2cnsn2)c1 | 32.9% | 44.0* | 139.5* | 4.8%
CCOC(=O)Cn1c(=O)oc2cc(S(=O)(=O)N3CCN(c4cc(C)ccc4C)CC3)ccc21 | -17.2% | x | x | -1.0%
COC(=O)c1ccc(CC(C(=O)c2ccccc2)N(C)C)cc1 (stereo not given) | 62.8% | 47.9* | 107.2* | -23.1%
NS(=O)(=O)c1cc(C(=O)OCC(=O)Nc2ccc(N3CCCCC3)cc2)ccc1Cl | 11.8% | 13.2* | 6.5 | 6.3%
Cc1cc(OCC(=O)N2CCOCC2)cc2oc(=O)c3ccccc3c12 | -15.0% | 20.9* | 35.5* | -3.4%
COc1ccc(Br)cc1-c1noc(-c2ccccc2F)n1 | -1.6% | -2.2 | -7.5 | 3.5%
CC(C)NC(=O)c1cc2c(=O)n3ccccc3nc2s1 | 16.8% | 2.1 | -2.3 | 3.5%
CC(C)c1nc2ccc(C(=O)Nc3ccccc3F)cc2o1 | u | x | x | -2.1%
COc1ccc(OCc2cc(C(=O)NCC(C)Oc3cccnc3)no2)c(Cl)c1 (stereo not given) | 22.0% | 32.3* | 43.3* | -23.4%
COc1ccc(CCNC(=O)C2CC(c3ccccc3[N+](=O)[O-])=NO2)cc1 (stereo not given) | 68.5% | 48.8* | 51.6 | 4.2%
Cc1c(-c2ccc(Cl)cc2)c(=O)oc2c(CN3CCN(C)CC3)c(O)ccc12 | -21.2% | x | x | 3.1%
CC(Sc1nnc(-c2cccs2)n1-c1ccccc1)C(=O)NCc1ccco1 (stereo not given) | u | -3.3 | 2.8 | 44.7µM*
COc1ccc(NC(=O)c2cccnn2)cc1 | 45.9% | 24.1* | 29.4* | -5.9%
CCc1cccc(C)c1NC(=O)COCc1cc(-c2ccc3c(c2)OCO3)on1 | u | x | x | -2.3%
CC(C)c1ccc(NC(=S)Nc2ccc3[nH]c(=O)[nH]c3c2)cc1 | 6.1% | 13.9 | 23.8* | 1.1%
CC1(C)CC(=O)C(C=Nc2cccnc2/N=C/C2=C(O)CC(C)(C)CC2=O)=C(O)C1 | -6.0% | -0.8 | 15.6 | 22.4µM*
COc1ccc2c(c1)c1c(c(=O)n(-c3ccccc3C)c(=O)n1CC(=O)Nc1c(C)cccc1C)n2C | 0.0% | x | x | 2.1%
SMILES | FMDV inh | CHX counter | Shiga inhibitor | Sm TGR inh
COc1cc(CN2CCOc3ccc(CN4CCC(O)(c5cccnc5)CC4)cc3C2)ccc1F | 0.9% | x | x | x
CN(C)CCN(C(=O)c1ccco1)c1nc2c(F)cc(F)cc2s1 | 10.1% | x | x | 0.4%
O=C(CNc1ccc(C(F)(F)F)cc1[N+](=O)[O-])OCC(=O)c1ccccc1 | -17.7% | 3.4 | 30.0 | 2.4%
O=C(Nc1ccc(Cc2ccc(NC(=O)Nc3cccnc3)cc2)cc1)Nc1cccnc1 | -1.6% | x | x | x
O=c1cc(-c2ccccc2)[nH]c2ccc(F)cc12 | 4.8% | 15.8 | 17.3 | -12.0%
CCOc1ccc(NC(=O)c2nnn(CC(=O)Nc3ccccc3OC)c2N)cc1 | 22.0% | 19.0* | 30.8 | -15.6%
CCN1CCN(C(c2ccc(C(F)(F)F)cc2)c2ccc3cccnc3c2O)CC1 (stereo not given) | u | 3.0 | 21.2 | 0.0%
CCNc1ncc2nc(-c3ccc(Cl)cc3)c(=O)n(C)c2n1 | 30.1% | x | x | x
Cc1oc(-c2ccc(Cl)cc2)nc1CN1CCC(C(=O)N2CCN(Cc3ccccc3)CC2)CC1 | 0.0% | -5.4 | -6.5 | 0.0%
CCCC(=O)n1nc(-c2ccco2)nc1SCc1ccccc1 | 36.9% | 42.9* | + | u
CN(CC(=O)Nc1ccc2c(c1)OCO2)S(=O)(=O)c1cccs1 | 38.7% | 46.5* | 67.3* | 0.1%
NC(=O)c1ccsc1NC(=O)CSc1ccccc1F | x | 36.1* | 175.1 | 45.7%
O=C(CCNc1ccc(F)cc1)c1ccco1 | 19.1% | 52.2* | 90.1* | 3.98µM*
COc1cccc(C(=O)N2CCC(n3nccc3NC(=O)CCOc3ccccc3)CC2)c1 | 21.0% | 30.3* | 28.4 | 1.6%
Nc1nc(-c2ccc(C(=O)O)cc2)cs1 | 0.9% | 1.3 | 25.8 | 0.4%
COc1ccc(NC(=O)CN(C)S(=O)(=O)c2ccc(C(=O)N3CCOCC3)s2)cc1 | -17.6% | x | x | -1.8%
CCOc1ccc(-c2cc(C(=O)Nc3ccc4c(c3)OCCO4)c3ccccc3n2)cc1 | -14.5% | 22.8* | 52.5* | -15.8%
Cc1cc(C)n(CC(O)COc2ccccc2C(=O)Nc2ccccc2)n1 (stereo not given) | -25.0% | -3.5 | -3.4 | 0.4%
CCc1cccc2c(C(=O)COC(=O)c3ccccc3)c[nH]c12 | 38.4% | 21.1* | 76.2* | -10.2%
Cc1cccn2c(=O)c(C(=O)NCc3ccccc3Cl)c(O)nc12 | -22.3% | x | x | -2.6%
CCOC(=O)C1Nc2ccc(Br)cc2C2C=CCC12 (stereo not given) | 0.0% | -2.3 | -19.1 | 28.2µM*
COc1cccc(/C(N)=N/OC(=O)Cc2ccccc2[N+](=O)[O-])c1 | 34.5% | 26.8* | 113.3* | 12.2%
Oc1c(Br)cc(Br)cc1CNc1ccc(F)cc1 | u | -8.4 | 0.8 | u
O=C(NCCc1ccccc1)c1ccc2c(c1)N(Cc1ccc(Cl)cc1)C(=O)c1ccccc1S2(=O)=O | 35.2% | x | x | 2.0%
CC(=O)Nc1ccc(S(=O)(=O)c2ccc(N)cc2)cc1 | -11.6% | 17.7*! | 24.0*! | 20.9%
SMILES | FMDV inh | CHX counter | Shiga inhibitor | Sm TGR inh
CCCC(=O)NC(=S)Nc1ccc(NC(=O)c2cccs2)cc1 | 22.4% | 12.2* | 25.6 | u
O=C1c2ccccc2C(=O)c2ccccc21 | 1.3% | x | x | x
COc1ccc2c(c1)CC[C@@H]1[C@@H]2CC[C@]2(C)[C@@H](NCCCCCCN3C(=O)C=CC3=O)CC[C@@H]12 | -8.5% | x | x | x
O=C(O)CCn1cc(C=C2C(=O)NC(=S)NC2=O)c(-c2ccccc2)n1 | -4.6% | 1.5 | 12.7 | 79.4µM*
Cc1cc(OCc2cc(C(=O)NC(C)c3c(C)nn(C)c3C)no2)cc(C)c1Cl (stereo not given) | -1.1% | 41.0* | 111.3* | -11.8%
N#Cc1cccc(NC(=O)N2CCC3(CC2)CCN(C(=O)c2ccco2)CC3)c1 | 10.1% | x | x | x
CN1CCN(c2nc(-c3cccs3)cc(C(F)(F)F)n2)CC1 | -24.6% | -3.8 | -12.8 | 0.0%
CCC(=O)Nc1ccc(N2CCCCC2)cc1 | 67.6% | 37.1* | 65.1 | -10.8%
COc1cc(-c2nnc(SCC(=O)Oc3ccc(C)cc3C)o2)cc(OC)c1OC | -5.2% | x | x | 1.9%
CN(C)c1ccc(C(=O)c2ccc(N(C)C)c3ccccc23)cc1 | 42.4% | 24.8* | 68.2* | -14.9%
CCS(=O)(=O)N1Cc2ccccc2CC1C(=O)Nc1ccc(NC(C)=O)cc1 (stereo not given) | 11.4% | -1.2 | 2.3 | -8.0%
Cc1ccc(NC(=O)c2oc3ccc(S(=O)(=O)N4CCCCCC4)cc3c2C)cc1Cl | u | x | x | 3.5%
O=c1cc(-c2ccc3c(c2)OCO3)oc2ccccc12 | x | 21.3* | 35.1 | 12.5%
